The nature of assay [1]: Nuclear factor erythroid 2-related factor 2/antioxidant responsive element (Nrf2/ARE) small molecule agonists: qHTS cell viability counter screen in human keratinocytes (AID 1919968; active = well fitted curve in the direction sought with a large enough effect in the repeat runs; an effect the other way counts as inactive or inconclusive; also: nearly all actives have a fitted effect of over 55% in size). An outline of the steps:
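Cells of the KeratinoSens line were plated at 1,500 per well and left for 5 h before compound transfer from DMSO stocks. After a 23 h incubation (37 C, 5% CO2), CellTiter-Fluor was added. Signal was taken as fluorescence intensity 1 h later.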
A general note: Quantitative high-throughput screening tests each substance at several concentrations.

A short description of assay [2]: Nuclear factor erythroid 2-related factor 2/antioxidant responsive element (Nrf2/ARE) small molecule agonists: luciferase reporter gene qHTS assay in human keratinocytes (AID 1919969). Also: nearly all actives have a fitted effect of over 35% in size. Background: Reporter assays use an easily measured gene product as a stand-in for the process of interest.
In assay [3] the target is Gonadotropin-releasing hormone receptor (Homo sapiens) (UniProt P30968). The experiment in a line: Human gonadotropin-releasing hormone receptor (GnRHR) small molecule agonists, calcium flux assay in GnRHR-HEK293 cells (AID 1920063). Also: nearly all actives have a fitted effect of over 35% in size. Also: potency is read from the fitted curve at half-maximal effect. An outline of the steps: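 Compounds dissolved in DMSO are pin-transferred onto dye-loaded GnRHR-HEK293 cells, which were seeded 18 h before at 37 C/5% CO2. Calcium signal is read as fluorescence intensity at 1 s intervals for 3 min.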
(A change in cytosolic calcium serves as a functional read-out for many receptors and channels.)

For assay [4], the target named is KiSS-1 receptor (Homo sapiens) (UniProt Q969F8). The experiment in a line: Human kisspeptin (KISS1R) small molecule agonists, calcium flux assay in KISS1R-HEK293 cells (AID 1920064; active = well fitted curve in the direction sought with a large enough effect in the repeat runs; an effect the other way counts as inactive or inconclusive). In outline:
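Cell line: HEK293, stable human KISS1R. Dye loading 1 h at 37 C after 18 h culture. Read: kinetic fluorescence, 480/540 nm, 3 min at 1 s intervals.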

Assay [5] is described as follows: G protein-coupled receptor (GPCR) small molecule agonists, calcium flux assay: HEK293 wild type cell line counter screen (AID 1920065). In outline:
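Tox21 10K compounds, 15 concentrations each in triplicate, pin-transferred in DMSO onto dye-loaded cells; kinetic read at 480/540 nm for 3 min, 1 s intervals.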

A short description of assay [6]: p53 small molecule agonists, cell-based qHTS assay with human liver microsomes (AID 1963577).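 Also: p53 response element beta-lactamase reporter cells with liver microsomes plus NADPH.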 An outline of the steps: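 HLM-supplemented p53RE-bla reporter assay: 16 h compound exposure at 37 C, microsomes and NADPH each 0.5 mg/mL final, read by fluorescence intensity.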
Assay [7] is described as follows: p53 small molecule agonists, cell-based qHTS assay with rat liver microsomes (AID 1963578). In outline: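 Quantitative HTS of the Tox21 10K library: p53RE-bla cells, rat liver microsomes plus NADPH at 0.5 mg/mL final each, 16 h at 37 C, beta-lactamase fluorescence detection.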
A short description of assay [8]: p53 small molecule agonists, cell-based qHTS assay with rat liver microsomes: qHTS cell viability counter screen (AID 1963580). Also: nearly all actives have a fitted effect of over 45% in size. In outline: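 Luminescent ATP readout (CellTiter-Glo, 30 min at room temperature) reports viability of p53RE-bla HCT-116 cells after 16 h at 37 C with test compounds under metabolic activation by rat liver microsomes and NADPH at 0.5 mg/mL final each.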

The nature of assay [9]: p53 small molecule agonists, cell-based qHTS assay: qHTS cell viability counter screen (AID 1963581). Also: nearly all actives have a fitted effect of over 45% in size. In outline: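 ATP content measured by luminescence in HCT-116 p53RE-bla cells treated 16 h at 37 C, same wells as the reporter screen.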
The nature of assay [10]: p53 small molecule agonists, cell-based qHTS assay (AID 1963582; active = well fitted activation curve with a large enough effect in the signal ratio in the repeat runs, not every such curve was filed as active; the % refers to the signal ratio). In outline: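 16 h compound exposure (37 C) of p53 response element–bla cells, preceded by 5 h recovery at 37 C/5% CO2; read-out via LiveBLAzer B/G FRET substrate, 2 h RT, fluorescence intensity.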
The target of assay [11] is 5-hydroxytryptamine receptor 2A (Homo sapiens) (UniProt P28223). Kind of assay: 5-hydroxytryptamine receptor 2A (HTR2A) small molecule antagonists, cell-based qHTS assay (AID 1963586). Also: nearly all actives have a fitted effect of over 45% in size. Also: potency is read from the fitted curve at half-maximal effect. An outline of the steps: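 CHO cells stably expressing human HTR2A were plated for 18 h at 37 C, then loaded with calcium dye for 1 h. Compounds were preincubated 5 min at room temperature before DOI (4 nM solution) was added. Kinetic fluorescence was read for 3 min.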

The target is the same in assay [12]. Kind of assay: 5-hydroxytryptamine receptor 2A (HTR2A) small molecule agonists, cell-based qHTS assay (AID 1963587). Also: nearly all actives have a fitted effect of over 30% in size. In outline: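 HTR2A-CHO cells, plated 18 h at 37 C/5% CO2, dye-loaded 1 h at 37 C; compounds in DMSO added by pin tool (agonist mode). Intracellular calcium flux read as kinetic fluorescence on FDSS over 2 min at 1 s intervals.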
For assay [13], the target named is Muscarinic acetylcholine receptor M1 (Homo sapiens) (UniProt P11229). Kind of assay: Cholinergic receptor muscarinic 1 (CHRM1) small molecule antagonists, cell-based qHTS assay (AID 1963588). Also: nearly all actives have a fitted effect of over 40% in size. In outline: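 Compounds were tested at 15 concentrations in three independent runs. Dye-loaded CHRM1-CHO cells were exposed 5 min at room temperature before stimulation by acetylcholine added at 50nM. Intracellular calcium was read kinetically on FDSS for 3 min.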

Assay [14] has the same target. Kind of assay: Cholinergic receptor muscarinic 1 (CHRM1) small molecule agonists, cell-based qHTS assay (AID 1963589). Also: nearly all actives have a fitted effect of over 35% in size. In outline: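 Homogeneous fluorescence calcium flux, agonist mode. Human M1-expressing CHO cells; compound dosed at 15 concentrations, three independent runs; signal sampled every 1 sec.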
Assay [15] is described as follows: cAMP Responsive Elements (CRE) small molecule antagonists, cell-based qHTS assay (AID 1963591; active = well fitted inhibition curve with a large enough effect in the signal ratio in the repeat runs, not every such curve was filed as active; the % refers to the signal ratio; also: potency is read from the fitted curve at half-maximal effect). In outline: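 First, CRE-bla HEK293T cells settled 18 h at 37 C. Next, compound and 0.25 uM final NKH477 were applied for 3 h. Last, LiveBLAzer B/G substrate was loaded for 2 h at room temperature.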
Assay [16] addresses D(2) dopamine receptor (Homo sapiens) (UniProt P14416). Kind of assay: Dopamine D2 receptor (DRD2) small molecule agonists, cell-based qHTS assay (AID 1963594). Also: nearly all actives have a fitted effect of over 35% in size. Also: potency is read from the fitted curve at half-maximal effect. In outline: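 HEK293 cells stably expressing DRD2 were cultured 24 h at 37 C, then given Ro20-1724 (0.1 mM final) and compounds for 10 min at room temperature. NKH477 (200nM) was then added for 30 min. cAMP was read by HTRF.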

Assay [17] is described as follows: cAMP Responsive Elements (CRE) small molecule agonists, cell-based qHTS assay (AID 1963590). An outline of the steps:
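HEK 293T cells stably bearing CRE-bla were plated at 2,000 cells per well and rested 18 h. Compounds, positive controls or DMSO were added for 3 h at 37 C. LiveBLAzer B/G substrate was then loaded for 2 h at room temperature.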

The target in assay [18] is Beta-2 adrenergic receptor (Homo sapiens) (UniProt P07550). The experiment in a line: Adrenergic beta2 receptor (ADRB2) small molecule antagonists, cell-based qHTS assay (AID 1963592). Also: series mostly up to about 92 µM; nearly all actives have a fitted effect of over 50% in size. An outline of the steps: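 Assay format: CHO-ADRB2 cells, 18-20hr seeding at 37C/5% CO2, then compound plus 1nM isoproterenol agonist mix for 0.5hr RT. Homogeneous time-resolved fluorescence cAMP detection after 1hr, expressed as 665/615 nm ratio.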

For assay [19], the target named is D(2) dopamine receptor (Homo sapiens) (UniProt P14416). Kind of assay: Dopamine D2 receptor (DRD2) small molecule antagonists, cell-based qHTS assay (AID 1963595; active = well fitted inhibition curve with a large enough effect in the signal ratio in the repeat runs, with a control signal flat; the % refers to the signal ratio). An outline of the steps: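 DRD2-HEK293; 0.1 mM Ro20-1724; cpd 10 min RT; NKH477 200 nM + quinpirole 12 nM, 30 min RT; HTRF cAMP (cAMP-d2/anti-cAMP cryptate), 665/620 nm ratio after 1 h.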

Each structure is given as a SMILES string. Unmarked numbers belong to inactive results. Records with an inconclusive call do not appear. Calls of active or inactive are those of the source. Unless noted, calls follow the shape of the full dose curve.

Beta-2 adrenergic receptor (Homo sapiens), sequence (P07550 whole entry, looked up): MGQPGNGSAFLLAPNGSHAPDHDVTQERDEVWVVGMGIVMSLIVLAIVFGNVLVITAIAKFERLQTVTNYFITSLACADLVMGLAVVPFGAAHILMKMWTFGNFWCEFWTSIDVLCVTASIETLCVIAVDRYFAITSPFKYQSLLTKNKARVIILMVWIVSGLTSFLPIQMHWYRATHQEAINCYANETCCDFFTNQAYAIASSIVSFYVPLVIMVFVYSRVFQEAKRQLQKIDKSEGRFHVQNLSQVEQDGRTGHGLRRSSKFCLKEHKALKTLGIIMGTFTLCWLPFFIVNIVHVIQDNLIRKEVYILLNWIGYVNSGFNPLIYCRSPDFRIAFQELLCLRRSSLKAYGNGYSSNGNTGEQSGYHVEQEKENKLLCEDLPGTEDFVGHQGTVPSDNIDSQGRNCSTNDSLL
5-hydroxytryptamine receptor 2A (Homo sapiens), sequence (P28223 whole entry, looked up): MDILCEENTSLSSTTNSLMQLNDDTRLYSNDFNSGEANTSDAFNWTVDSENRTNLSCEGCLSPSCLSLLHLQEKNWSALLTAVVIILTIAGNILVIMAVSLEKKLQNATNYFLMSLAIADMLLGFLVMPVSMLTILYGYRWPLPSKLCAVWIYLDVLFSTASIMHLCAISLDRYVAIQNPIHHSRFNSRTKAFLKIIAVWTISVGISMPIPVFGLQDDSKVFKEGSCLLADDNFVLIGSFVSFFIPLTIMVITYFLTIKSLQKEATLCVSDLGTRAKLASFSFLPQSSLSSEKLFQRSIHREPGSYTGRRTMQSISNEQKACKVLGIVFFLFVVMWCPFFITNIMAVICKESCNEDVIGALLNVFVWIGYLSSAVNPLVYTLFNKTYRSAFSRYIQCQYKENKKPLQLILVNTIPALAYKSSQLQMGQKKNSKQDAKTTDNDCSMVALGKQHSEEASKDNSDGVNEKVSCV
KiSS-1 receptor (Homo sapiens), sequence (Q969F8 whole entry, looked up): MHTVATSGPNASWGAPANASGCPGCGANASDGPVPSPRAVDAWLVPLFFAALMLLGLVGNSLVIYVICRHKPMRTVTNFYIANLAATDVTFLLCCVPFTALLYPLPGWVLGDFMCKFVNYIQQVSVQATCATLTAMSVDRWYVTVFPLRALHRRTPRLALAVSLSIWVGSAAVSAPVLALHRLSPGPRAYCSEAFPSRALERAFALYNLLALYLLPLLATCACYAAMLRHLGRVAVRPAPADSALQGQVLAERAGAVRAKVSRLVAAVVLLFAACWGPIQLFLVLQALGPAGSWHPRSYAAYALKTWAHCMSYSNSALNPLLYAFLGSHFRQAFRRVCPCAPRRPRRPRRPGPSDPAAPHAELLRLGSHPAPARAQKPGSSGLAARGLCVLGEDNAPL
Muscarinic acetylcholine receptor M1 (Homo sapiens), sequence (P11229 whole entry, looked up): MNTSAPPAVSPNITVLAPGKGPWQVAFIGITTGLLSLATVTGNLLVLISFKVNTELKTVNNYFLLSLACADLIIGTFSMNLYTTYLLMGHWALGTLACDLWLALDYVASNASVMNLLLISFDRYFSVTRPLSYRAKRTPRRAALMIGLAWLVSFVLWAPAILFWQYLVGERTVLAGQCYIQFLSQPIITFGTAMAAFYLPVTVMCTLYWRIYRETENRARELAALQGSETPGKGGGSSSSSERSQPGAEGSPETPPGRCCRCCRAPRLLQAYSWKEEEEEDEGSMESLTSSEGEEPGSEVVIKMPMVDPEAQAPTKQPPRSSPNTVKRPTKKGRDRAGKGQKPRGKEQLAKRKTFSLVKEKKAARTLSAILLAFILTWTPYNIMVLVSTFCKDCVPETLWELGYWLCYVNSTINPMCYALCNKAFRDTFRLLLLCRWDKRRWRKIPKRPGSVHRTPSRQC
D(2) dopamine receptor (Homo sapiens), sequence (P14416 whole entry, looked up): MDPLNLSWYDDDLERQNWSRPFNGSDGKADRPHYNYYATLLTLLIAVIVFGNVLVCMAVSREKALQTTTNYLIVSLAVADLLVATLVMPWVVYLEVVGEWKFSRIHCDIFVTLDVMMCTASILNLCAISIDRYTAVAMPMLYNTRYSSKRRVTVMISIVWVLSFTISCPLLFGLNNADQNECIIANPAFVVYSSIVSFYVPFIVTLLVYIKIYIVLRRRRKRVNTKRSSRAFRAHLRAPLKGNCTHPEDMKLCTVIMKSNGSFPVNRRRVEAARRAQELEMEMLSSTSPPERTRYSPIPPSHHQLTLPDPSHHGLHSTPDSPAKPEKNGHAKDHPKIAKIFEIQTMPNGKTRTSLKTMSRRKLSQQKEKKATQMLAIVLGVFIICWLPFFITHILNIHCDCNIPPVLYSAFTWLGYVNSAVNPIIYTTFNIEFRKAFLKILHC
Gonadotropin-releasing hormone receptor (Homo sapiens), sequence (P30968 whole entry, looked up): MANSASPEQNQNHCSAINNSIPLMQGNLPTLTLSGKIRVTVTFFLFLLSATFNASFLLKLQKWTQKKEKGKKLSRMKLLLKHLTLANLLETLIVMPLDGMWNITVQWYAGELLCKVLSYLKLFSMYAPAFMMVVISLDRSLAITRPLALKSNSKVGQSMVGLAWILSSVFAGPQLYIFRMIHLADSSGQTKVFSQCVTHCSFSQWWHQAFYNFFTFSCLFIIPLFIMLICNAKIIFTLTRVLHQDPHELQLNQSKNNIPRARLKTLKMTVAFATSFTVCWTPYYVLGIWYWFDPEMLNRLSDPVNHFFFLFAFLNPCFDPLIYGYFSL

For the compound `Oc1ccc(C(O)CNCCCCCCNCC(O)c2ccc(O)c(O)c2)cc1O` (configuration not stated), the Potency result in [1], in assay [2], in assay [6], in assay [7], in assay [8] and in assay [9] was “inactive” in each case. Besides, the Potency result in [10], in assay [11], in assay [12], in assay [13], in assay [14] and in assay [15] was “inactive” each time. Besides, the Potency result in [16] is “inactive”. Also, the Potency in assay [3] is 75.6 nM (active). Further, the outcome in assay [4] and in assay [5] was inactive.

Take `C[C@]1(Cn2ccnn2)[C@H](C(=O)O)N2C(=O)C[C@H]2S1(=O)=O`: the Potency entry in [1], in assay [2], in assay [3], in assay [6], in assay [7] and in assay [8] was “inactive” each time. In addition, the Potency result in assay [9], in [10], in [17], in assay [18], in assay [16] and in [19] was “inactive” each time. Also, the result in assay [4] and in [5] was inactive. Besides, the Potency in assay [15] is 1880 nM (active).

With `CC(C)=CCC[C@H](C)CCO`, the Potency result in assay [1], in assay [2], in [3], in assay [6], in assay [7] and in assay [8] was “inactive” throughout. Moreover, the Potency result in assay [9], in assay [10], in assay [11], in assay [12], in assay [14] and in assay [15] was “inactive” throughout. Further, the Potency entry in assay [18], in assay [16] and in [19] was “inactive” each time. The result in assay [4] and in assay [5] was inactive.

On to `Cc1cn[nH]c1`, for which the Potency result in assay [1], in [2], in [3], in assay [6], in [7] and in assay [8] was “inactive” each time. In addition, the Potency entry in assay [9], in assay [10], in assay [17], in assay [15], in assay [18] and in [16] was “inactive” in each case. Besides, the Potency result in assay [19] was “inactive”. Further, the outcome in assay [4] and in assay [5] was inactive.

As for `O=C1CCCCCCCCCCC(=O)OCCO1`, the Potency entry in assay [1], in [2], in assay [3], in [6], in assay [7] and in assay [8] was “inactive” each time. Further, the Potency entry in [9], in assay [10], in assay [11], in assay [13], in assay [14] and in assay [18] was “inactive” throughout. For the same compound, the result in [4] and in assay [5] was inactive.

On to `CN(C)CCN1CCN(c2cccc(Cl)c2)C1=O`, for which the Potency result in assay [1], in assay [2], in [3], in assay [6], in [7] and in assay [8] was “inactive” in each case. The Potency result in assay [9], in assay [10], in [12], in assay [14], in [17] and in [18] was “inactive” throughout. In addition, the result in [4] and in assay [5] was inactive. The Potency in [11] was 1830 nM (active); in assay [16], 13300 nM (active).

Take `N#CCC(=O)NN`: the Potency entry in assay [1], in assay [2], in assay [3], in assay [6], in assay [7] and in assay [8] was “inactive” throughout. Moreover, the Potency entry in assay [9], in [10], in [12], in assay [14], in assay [17] and in assay [15] was “inactive” throughout. Moreover, the Potency result in [18] and in assay [19] was “inactive” in each case. Further, the outcome in [4] and in [5] was inactive.

For the compound `CC(C)(O)C(=O)c1ccccc1`, the Potency result in [1], in assay [2], in assay [3], in assay [6], in assay [7] and in assay [8] was “inactive” in each case. Further, the Potency result in assay [9], in assay [10], in assay [11], in assay [12], in assay [13] and in assay [14] was “inactive” in each case. Also, the Potency entry in assay [15], in assay [18], in [16] and in assay [19] was “inactive” in each case. Also, the outcome in assay [4] and in [5] was inactive.

These data come from PubChem BioAssay (Tox21).
